Screening results (PubChem)
Shown are actives, neighbours in structure and some others; about 1.4% of the full set was active somewhere.
S1P2 ag – S1P2 (human) receptor agonism; S1P2-expressing cell line, agonist reporter read-out; 0.46% of 97,000 active; AID 729; O95136; activation, % at 4.5 µM; in the data active means activation above about 16%;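 further: 0% = vehicle low control and 100% = maximal reference agonist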
GALR2 blocker – GALR2 (human) receptor antagonism; O43603; GALR2-expressing cells, antagonist mode; inhibition, % at 4 µM; 0.39% of 140,000 active; in the data active means inhibition above about 27%;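 further: cells stimulated with galanin 1-16 at roughly its EC80; 0% = agonist challenge control and 100% = basal control without agonist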
GALR2 agonist – activates the human galanin receptor 2. O43603. 0.48% of 140,000 active. activation, % (concentration not given with the values). GALR2-expressing cells, agonist activation read-out; in the data active means activation above about 5%, passing the limit was not always enough;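 further: 0% = vehicle buffer wells and 100% = reference agonist at full effect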
CD11b adhes inh – CD11b/CD18-fibrinogen binding inhibition; K562 CD11b/CD18 adhesion to fibrinogen, ATPlite luminescence; Mn2+ added to activate the integrin; AID 1497; 0.54% of 93,000 active; inhibition, % at 10 µM;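 active means primary inhibition of 50% or more at 10 µM, then 40% or more on retest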
Target sequence (P05107 whole entry, looked up, other chains not shown): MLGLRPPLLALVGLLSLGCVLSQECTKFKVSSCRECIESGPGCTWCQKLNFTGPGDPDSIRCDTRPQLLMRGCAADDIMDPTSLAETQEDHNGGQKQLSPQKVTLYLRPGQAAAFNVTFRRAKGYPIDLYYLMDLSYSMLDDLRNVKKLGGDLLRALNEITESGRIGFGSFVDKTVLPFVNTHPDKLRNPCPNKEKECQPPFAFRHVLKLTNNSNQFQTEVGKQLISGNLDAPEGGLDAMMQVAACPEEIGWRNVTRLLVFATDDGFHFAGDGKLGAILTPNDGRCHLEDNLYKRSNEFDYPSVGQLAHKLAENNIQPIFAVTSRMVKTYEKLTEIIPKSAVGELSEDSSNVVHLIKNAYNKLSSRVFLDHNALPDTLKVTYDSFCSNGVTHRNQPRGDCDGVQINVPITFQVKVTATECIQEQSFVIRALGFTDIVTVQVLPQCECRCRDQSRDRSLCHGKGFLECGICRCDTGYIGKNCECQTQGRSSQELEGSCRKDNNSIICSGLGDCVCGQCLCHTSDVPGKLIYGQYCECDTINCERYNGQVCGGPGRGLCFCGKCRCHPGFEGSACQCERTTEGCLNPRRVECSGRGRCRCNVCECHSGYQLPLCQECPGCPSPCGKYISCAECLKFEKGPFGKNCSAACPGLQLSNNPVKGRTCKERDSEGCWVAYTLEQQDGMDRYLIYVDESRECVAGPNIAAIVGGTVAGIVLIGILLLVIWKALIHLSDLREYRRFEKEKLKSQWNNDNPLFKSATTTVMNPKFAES
S1P2 antag – S1P2 (human) receptor antagonism; 0.21% of 97,000 active; cell-based S1P2 antagonist assay, inhibition at 5 uM; O95136; inhibition, % at 5 µM; in the data active means inhibition above about 45%;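 further: CRE beta-lactamase reporter cells expressing human S1P2 stimulated with S1P; 0% = agonist at EC80 alone and 100% = agonist plus reference antagonist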
Mac1 fbg enh – CD11b/CD18-fibrinogen binding enhancement. activation, % at 10 µM. 0.07% of 93,000 active. P05107+P11215. K562 CD11b/CD18 adhesion to fibrinogen, ATPlite luminescence;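 active means 10 µM primary screen giving 50% or more activity, confirmed by 40% or more on retest at that dose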
* marks the source's active call; other numbers are inactive results; nt = no result shown.

SMILES | S1P2 ag | GALR2 blocker | GALR2 agonist | CD11b adhes inh | S1P2 antag | Mac1 fbg enh
CC(C)(C)c1ccc(CSc2nnc(-c3ccccn3)n2Cc2ccco2)cc1 | 32* | -6 | -2 | 68 | 1 | -4
Cc1ccc2nc(-c3cccc(N)c3)oc2c1 | -2 | 10 | 1 | 59* | -7 | -3
CC(=O)c1cc2c(cc1NC(=O)c1cc(C)nn1-c1ccccc1)OCO2 | nt | 9 | 15* | nt | nt | nt
CC(C)OCCCNC(=O)c1c(N)n(/N=C/c2cccs2)c2nc3ccccc3nc12 | 18* | -18 | 3 | 31 | -28 | 149*
O=C(COc1ccc(S(=O)(=O)N2CCCCC2)cc1)NCc1ccncc1 | -3 | -5 | -4 | 3 | -3 | -1
COc1ccc(/C=C/C(=O)Nc2ccc(OC)nc2)cc1 | nt | 8 | -1 | nt | nt | nt
Cc1cc(C2=NNC(=NC3CC3)SC2)c(C)n1Cc1ccco1 | nt | -2 | -1 | 75* | nt | 19
O=[N+]([O-])c1cccc(S(=O)(=O)Nc2nc3ccccc3nc2Nc2cccc(S(=O)(=O)N3CCCCC3)c2)c1 | nt | -6 | -2 | 98* | nt | 4
CC(C)OCP(=O)(c1ccccc1)c1ccccc1 | -2 | -4 | -2 | -8 | 10 | -2
CC(=O)/C(=N\Nc1ccccc1)Sc1cccc2cccnc12 | nt | 3 | -1 | nt | nt | nt
N#CCSc1nc2cc(C(=O)N3CCC(C(N)=O)CC3)ccc2c2nc3ccccc3n12 | 37* | -8 | 0 | 0 | -23 | -3
COc1ccccc1-c1nnn(C/C(N)=N/O)n1 | nt | 5 | -1 | nt | nt | nt
CCn1c(=N)n(CC(=O)c2ccco2)c2ccccc21 | -3 | 18 | -2 | -1 | 9 | 0
CCN1/C(=C/c2ccc3ccccc3[n+]2CC)C=Cc2ccccc21 | -2 | 24 | 0 | 94* | 81* | -6
Cc1sc2ncnc(NCc3ccco3)c2c1C | -3 | 6 | 0 | 20 | -9 | -2
CCN(CC)S(=O)(=O)c1ccc(-c2nnc3sc4cccc(C)c4n23)cc1 | -6 | 13 | -2 | 5 | 7 | 5
O=C1C2CCCN2C(c2ccccc2F)N1c1cccc(Cl)c1 (stereo not drawn) | -5 | 9 | -2 | -16 | 10 | -2
CCCCCn1c(N)c(C#N)c2nc3ccccc3nc21 | 13 | -9 | 7.9* | -18 | -12 | 1
N#CCSc1n[nH]c2nc3c(c(=O)n12)C1(CCCC1)Cc1ccccc1-3 | nt | 7 | -1 | 78* | nt | -7
N#CC(c1ccccc1)c1ccc(C(=O)c2ccc(F)cc2)cc1 (stereo not drawn) | 6 | -4 | -3 | 87* | -11 | -7
Cc1nnc2n(-c3ccccc3)c(=O)c3c4c(sc3n12)COC(C(C)C)C4 (stereo not drawn) | -4 | 5 | -1 | -8 | 5 | 6
O=C(N/N=C\c1cc(Br)ccc1O)c1ccc(S(=O)(=O)N2CCCCC2)cc1 | nt | 22 | 6.1* | nt | nt | nt
Cc1ccc(S(=O)(=O)Cn2nnnc2C(c2ccccc2)N2CCN(c3ncccn3)CC2)cc1 (stereo not drawn) | -7 | -1 | 0 | -6 | -6 | -4
COc1ccccc1N1CCN(C(=O)c2cc3c(s2)CCC3)CC1 | -3 | -10 | -2 | 48 | -33 | 70*
COCCCn1c(SCc2nc3ccccc3c(=O)[nH]2)nc2ccccc2c1=O | 23* | -2 | 1 | 8 | -32 | 0
SMILES | S1P2 ag | GALR2 blocker | GALR2 agonist | CD11b adhes inh | S1P2 antag | Mac1 fbg enh
O=C(CSc1nc2ccccc2c(=O)n1-c1ccccc1)N1CCc2ccccc2C1 | nt | 6 | -1 | nt | nt | nt
CC(NC(=O)CN1CCC(C(N)=O)CC1)c1ccccc1 (stereo not drawn) | -5 | 3 | -2 | 19 | 0 | -3
CCN(CC)CCCNC(=O)c1nn(-c2ccc(OC)cc2OC)c(=O)c2ccccc12 | -4 | -14 | 1 | -21 | 19 | 3
CC(=O)c1c(N2CCCCC2)nc(=S)n(Cc2ccccc2)c1C | -10 | -6 | 1 | 52* | 3 | 2
Cc1nn(-c2cccc(Cl)c2)c2nc(C(F)(F)F)[nH]c(=O)c12 | nt | -6 | -1 | 102* | nt | -8
O=C(NC(Nc1ncc(S(=O)(=O)c2ccc([N+](=O)[O-])cc2)s1)(C(F)(F)F)C(F)(F)F)c1ccc(Cl)cc1 | -6 | 16 | -3 | 96* | 47* | -5
COc1ccc(NC(=O)COC(=O)c2ccc(OCc3c(C)noc3C)cc2)cc1OC | -9 | -2 | -2 | nt | 0 | nt
CC(=O)n1cc(Nc2ccccc2C(=O)O)c2ccccc21 | -2 | 11 | -3 | -3 | 9 | 1
Cc1ccc(-c2nc3n(n2)Cc2ccccc2-3)cc1 | -1 | 12 | 1 | nt | 25 | nt
O=C(O)C1C2C=CC(C2)C1C(=O)NCc1ccoc1 (stereo not drawn) | -2 | -9 | -1 | -3 | 4 | 2
COc1cccc(C2C(C(=O)Nc3ccccc3)=C(C)N=c3s/c(=C/c4ccc(OCC(=O)O)cc4)c(=O)n32)c1 (stereo not drawn) | nt | 13 | 1 | nt | nt | nt
CCn1c(=O)cc(OCC(=O)N2CCCCCC2)c2ccccc21 | -3 | -8 | -4 | -13 | -9 | -1
CCC(Sc1ncccc1C(=O)OC(C)C)C(=O)NCc1ccco1 (stereo not drawn) | -3 | 0 | 0 | -18 | -25 | -7
O=c1[nH][nH]c(-c2ccccc2)c1C=Nc1cccc(Cl)c1 | -2 | 0 | -2 | nt | 25 | nt
OCCN1CCN(c2nc(-c3ccccc3)c3cc(Cl)ccc3n2)CC1 | 18* | 9 | 19* | nt | -5 | nt
O=C1C(=O)c2c(C(=O)c3ccccc3)coc2-c2ccccc21 | -8 | 1 | -2 | 59* | 8 | 0
CCCCn1c(SCC(=O)NCc2ccco2)nnc1-c1ccco1 | -4 | 1 | -1 | 10 | 3 | -3
Cc1ccc(N(C(=O)C(F)(F)F)C(C(=O)NC2CCCCC2)c2cccs2)cc1 (stereo not drawn) | -4 | 3 | -2 | nt | -3 | nt
Cc1cccc(C)c1NC(=O)CN1C(=O)S/C(=C\c2cccn2-c2cccc(C(=O)O)c2)C1=O | -2 | 1 | -1 | -3 | -18 | -1
CCCn1c(SCC#N)nc2c(c1=O)C1(CCCC1)Cc1ccccc1-2 | -3 | -5 | -6 | -13 | -7 | -1
COc1ccc(C(CC(=O)O)NS(=O)(=O)c2ccc(C)cc2)cc1 (stereo not drawn) | -4 | 1 | -1 | 51* | 1 | 0
N#CC(c1cccc(Cl)c1)c1ccc2c(C(F)(F)F)cc(C(F)(F)F)nc2n1 (stereo not drawn) | -5 | 15 | -2 | 96 | 88* | -9
Cc1ccc(-c2cc(C(=O)OCC(=O)Nc3cc(C)on3)c3ccccc3n2)c(C)c1 | -1 | -2 | -2 | 20 | -2 | 0
COc1ccc(-n2nc(C(=O)Nc3ccc4c(c3)OCO4)c3ccccc3c2=O)c(OC)c1 | nt | 5 | -2 | -28 | nt | 23
COc1ccccc1NC(=O)c1nn(-c2cccc(C(F)(F)F)c2)ccc1=O | -1 | -5 | 1 | nt | 3 | nt
CCCCCCn1ccc(=N)cc1 | -4 | -12 | 0 | 56* | 18 | -5
